# Compounds with a hit are over-represented: about 7.4% of the library has one in this group of screens.
# ELG1 genotoxic: induces genotoxicity in HEK293T cells with luciferase-tagged ELG1; HEK293T ELG1-luciferase reporter, luminescence, 16 h; Potency, µM (top dose mostly 46 µM), hits mostly activators; 1.3% of 330,000 active; note: nearly all actives have a fitted effect of over 60% in size
#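 ELG1-luciferase HEK293T cells, 2,000/well; compound pinned in; 16 hr, 37 °C, 5% CO2; ONE-Glo, 30 min RT; luminescence on CCD imager.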
# Rab9 prom act: Rab9 promoter activation; Huh7 Rab9 promoter-luciferase reporter, luminescence, 24 h; Potency, µM (doses to about 9.22 µM), usual class: activators; 2.8% of 320,000 active; AID 485297; note: nearly all actives have a fitted effect of over 60% in size
#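 Huh7 cells stably carrying Rab9 promoter–luciferase reporter, plated 1500 cells/well, compound added after 2 h and incubated 24 h at 37 °C; luciferase luminescence then read after 10 min with detection reagent.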
# FLuc modulator: counter-screen for miR-21 project: firefly luciferase inhibitors or activators; purified FLuc, Km substrates, luminescence inhibition; 6.9% of 360,000 active; AID 588342; Potency, µM (doses to about 57.5 µM), usual class: inhibitors; note: nearly all actives have a fitted effect of over 55% in size
# Target sequence (P08659 whole entry, looked up): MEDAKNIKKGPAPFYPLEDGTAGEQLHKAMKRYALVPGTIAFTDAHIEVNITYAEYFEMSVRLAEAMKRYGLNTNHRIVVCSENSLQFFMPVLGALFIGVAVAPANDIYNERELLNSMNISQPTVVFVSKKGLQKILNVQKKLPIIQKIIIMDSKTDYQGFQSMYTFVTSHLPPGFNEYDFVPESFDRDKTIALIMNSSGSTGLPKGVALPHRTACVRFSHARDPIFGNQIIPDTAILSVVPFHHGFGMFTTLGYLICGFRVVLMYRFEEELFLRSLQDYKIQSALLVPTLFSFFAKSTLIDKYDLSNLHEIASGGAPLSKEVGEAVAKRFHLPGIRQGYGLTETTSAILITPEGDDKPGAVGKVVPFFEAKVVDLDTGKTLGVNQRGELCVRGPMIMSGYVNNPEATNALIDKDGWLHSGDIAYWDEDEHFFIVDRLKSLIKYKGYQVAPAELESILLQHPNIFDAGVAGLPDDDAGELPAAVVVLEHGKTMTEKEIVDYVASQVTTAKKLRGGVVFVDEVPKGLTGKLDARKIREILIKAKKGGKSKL
#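 Biochemical qHTS of compounds, final roughly 60 µM downward over six points, against 10 nM purified firefly luciferase using Km concentrations of substrates (10 uM D-luciferin, 10 uM ATP) in Tris acetate pH 7.5 buffer; luminescence output.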
# SMN2 splice up: SMN2 splice variant enhancement. AID 1458. Potency, µM (series often up to 46.1 µM), most hits filed as activators. HEK293 SMN2-luciferase splicing reporter, luminescence, 30-36 h. 2.8% of 210,000 active; note: nearly all actives have a fitted effect of over 55% in size
#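 HEK293 cells carry an SMN2 […]–luciferase reporter in which exon 7 inclusion puts luciferase in frame. Cells were plated 10-12 h before compound addition, then incubated 30-36 h at 37C. ONE-Glo luminescence was read; sodium butyrate at 4.5 mM final served as control.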
# NPC1 promoter act: NPC1 promoter activation. Huh7 NPC1 promoter luciferase reporter, 24 h. Potency, µM (doses to about 9.22 µM), actives largely listed as activators. 2.4% of 320,000 active; note: nearly all actives have a fitted effect of over 60% in size
#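 Luminescence read-out of NPC1 promoter-driven luciferase in stably transfected Huh7 cells; compounds delivered in DMSO and left 24 h at 37C, 5% CO2, qHTS titration format.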
# Hits are given with their value; – = inactive; ? = inconclusive; · = no result shown; [ ] = another dose, or the depositor's remark. Calls come from the whole dose curve; as a rule, active = well fitted curve in the direction sought with a large enough effect; inconclusive = small, poorly fitted or top-dose-only effect, or another doubt; inactive = no such curve, though single readings can be large; an effect the other way counts as inactive or inconclusive.
SMILES,ELG1 genotoxic,Rab9 prom act,FLuc modulator,SMN2 splice up,NPC1 promoter act
CN(C)c1ccc(-c2nnn(Cc3ccccc3Br)n2)cc1,?,?,13µM,–,?
COc1cccc(CC(=O)N2CCc3nc(-c4ccc(OC)cc4C)c4c(c3C2)CO[C@@H](c2ccccc2)C4)c1,·,·,·,–[9.22 µM],·
Cc1occc1C(=O)N=Nc1c(O)n(C)c2ccccc12,?,?,1.69µM,2.82µM,?
Cc1ccc(NC(=O)N2CCCCCC2)cc1C,?,3.16µM,16.9µM,·,4.47µM
CC(=O)c1cccc(NC(=O)c2cc(-c3cccs3)on2)c1,?,–,0.849µM,·,–
CCOC(=O)C1CCN(c2ncnc3c(C)csc23)CC1,?,?,11µM,·,–
C/C(=N\Nc1nc2c(s1)CCCC2)c1ccccc1,?,3.5µM,1.1µM,11µM,?
CC(Cc1cccnc1)NC(=O)c1ccccc1OC1CCN(S(C)(=O)=O)CC1 (stereo not drawn),–,–,–,·,–
Brc1ccc(-c2ccc(/C=N/Nc3nncc(-c4ccccc4)n3)o2)cc1,–,–,–,–,–
Cc1cc(O)c(C(=O)/C=C/c2ccc(Cl)cc2)c(=O)o1,–,–[1.84 µM],2.1µM,·,–
Cc1cc(=O)c(C(=O)Nc2cccc(C(=O)NC3CC3)c2)nn1-c1ccccc1Cl,–,–,–,·,–
O=C(CCN1CCCCC1)N1CCc2c([nH]c3ccccc23)[C@H]1c1cccnc1,·,·,·,–[9.22 µM],·
O=C(NCc1cc([N+](=O)[O-])ccc1O)c1cccnc1Sc1ccccc1Cl,–,–,15µM,·,–
O=C(Nc1ccc2c(c1)N(C1CCCC1)C(=O)c1ccccc1S2)c1ccccc1,·,·,–,·,·
CNc1cc([N+](=O)[O-])ccc1OCc1ccccc1,–,–,19µM,·,–
CSC1=NC(=O)/C(=C\c2cccc3ccccc23)S1,–,–,7.6µM,–,–
CN1CCN(C(CNC(=O)c2ccc(Br)o2)c2ccc(F)cc2)CC1 (stereo not drawn),–,–,–,·,–
CC(C)c1ccc(NC(=O)CSC2=Nc3ccccc3C3=NC(CC(=O)NCc4ccc(F)cc4)C(=O)N23)cc1 (stereo not drawn),·,·,–,·,·
O=C(NCCc1ccccc1)C(=O)Nc1ccc([N+](=O)[O-])cc1,–,–,?,–,–
C=CCn1c(=O)c(C(=O)Nc2ccccc2C)c(O)c2ccccc21,?,4µM,?,·,4µM
CCOc1cc(/C=C2/N=C(c3ccc4c(c3)OCO4)OC2=O)ccc1OC(C)=O,–,–,–,·,–
CCOC(=O)C1CCN(C(=O)c2ccc(C)c(NC(=O)c3nsc4ccccc34)c2)CC1,·,·,–,·,·
Cc1ccc(OCC(=O)Nc2sc3c(c2C#N)CCC3)cc1,?,?,4.8µM,–,?
CCOc1ccc(C(=O)Nc2cc(C)on2)cc1,?,1.41µM,3.38µM,8.91µM,1.12µM
CCCNC(=O)CCc1c(C)nc2nc(C)nn2c1C,–,–,–,–,–
SMILES,ELG1 genotoxic,Rab9 prom act,FLuc modulator,SMN2 splice up,NPC1 promoter act
Cc1ccc(N=C(N)N=C(N)N)c(C)c1,–,–,–,·,–
O=C(CSCc1cccc(Cl)c1)N/N=C/c1ccc(OCC(=O)N2CCCCC2)cc1,–,–,–,–,–
Nc1cc(Cl)nc(N/N=C/c2ccccc2[N+](=O)[O-])n1,–,?,24µM,?,?
O=[N+]([O-])c1ccccc1/C=N/Nc1nccnc1Cl,?,3.5µM,27µM,–,?
Cc1ccc2[nH]c(=O)c(CN(CCCN(C)C)C(=O)Nc3ccc(Cl)cc3)cc2c1,–,?,–,–,–
O=C1COC(c2ccccc2)=CN1Cc1ccccc1,–,–,–,·,–
CCc1ccc(NC(=O)C2CCN(S(=O)(=O)c3c(C)noc3/C=C/c3cccs3)CC2)cc1,·,·,–,–,·
OC1(c2cccc(C(F)(F)F)c2)CCN(c2ccc(-c3ccccc3)nn2)CC1,–,1.4µM,–,?,3.2µM
C/C(=N\Nc1nnc(-c2ccccc2)c(-c2ccccc2)n1)c1cccc([N+](=O)[O-])c1,21µM,–,13µM,–,–
COc1ccc(C2=NS(=O)(=O)N(C)C(C(=O)Nc3ccc(C(C)=O)cc3)=C2)cc1OC,–,–,?,·,–
COc1ccc(CNC(=S)N/N=C(/C)c2ccccc2)cc1,18µM,?,7.6µM,·,?
Cc1ccc(NC(=O)CCCn2c3ccccc3c(=O)c3cc(C)ccc32)c(Br)c1,·,·,–,?,·
O=C(CSc1nnc(NC(=O)c2ccco2)s1)NC1CCCC1,–,–,–,–,–
N#CCCN(C(=O)COC(=O)COc1ccccc1Cc1ccccc1)c1ccccc1,–,–,–,·,–
Cc1ccc(C(=O)N/N=c2\sc3ccccc3n2C)cc1,–,–,21µM,–,–

# Compound activity: PubChem, National Center for Advancing Translational Sciences (NCATS)
